Data on 13 molecules can be found in PubChem BioAssay (NCATS).

Experiment [1] in a line: qHTS of pediatric cancer cell lines to identify multiple opportunities for drug repurposing: Primary screen for SJ-GBM2 cells (AID 1347091). Further: potency means the concentration at half of the fitted maximal effect. The method in brief: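 Viability measured as metabolically active cells via CellTiter-Glo luminescence following 48 hours of compound exposure, 11-point dilutions in confirmatory testing. 500-1,000 cells/well plated 5 hours before dosing; controls were DMSO and 2.3 µM bortezomib.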
(In qHTS, concentration-response curves come from the screen itself.)

Experiment [2] is described as follows: qHTS of pediatric cancer cell lines to identify multiple opportunities for drug repurposing: Primary screen for A673 cells (AID 1347092). Further: nearly all actives have a fitted effect of over 45% in size. Further: potency means the concentration at half of the fitted maximal effect. Put shortly:
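Cells are plated, rested 5 h, dosed by pintool, incubated 48 h, then lysed with CellTiter-Glo and read by luminescence. DMSO is the neutral control; bortezomib at 2.3 uM final is the positive control.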

Experiment [3] in a line: qHTS of pediatric cancer cell lines to identify multiple opportunities for drug repurposing: Primary screen for SK-N-MC cells (AID 1347093). Further: potency means the concentration at half of the fitted maximal effect. Put shortly: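 Metabolically active cells were quantified by ATP-dependent luminescence (CellTiter-Glo, 15 min at room temperature) following 48 h treatment. Cells had been plated at 500-1,000 per well and settled for 5 h beforehand.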

The nature of experiment [4]: qHTS of pediatric cancer cell lines to identify multiple opportunities for drug repurposing: Primary screen for BT-37 cells (AID 1347094). Further: potency means the concentration at half of the fitted maximal effect. The method in brief:
(§1)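 Viability was measured as metabolically active cells after 48 hours of treatment, read by CellTiter-Glo luminescence. Compounds were tested at multiple final concentrations, giving concentration-response curves.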

A short description of experiment [5]: qHTS of pediatric cancer cell lines to identify multiple opportunities for drug repurposing: Primary screen for NB-EBc1 cells (AID 1347095). Further: potency means the concentration at half of the fitted maximal effect. The method in brief: as §1
Experiment [6] is described as follows: qHTS of pediatric cancer cell lines to identify multiple opportunities for drug repurposing: Primary screen for U-2 OS cells (AID 1347096). Further: nearly all actives have a fitted effect of over 50% in size. Further: potency means the concentration at half of the fitted maximal effect. The method in brief: (§2)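 Viability after 48 h compound treatment at 37C, 500-1,000 cells/well, read as ATP luminescence with CellTiter-Glo. Primary screens used 11-point (MIPE, 0.78 nM-46 µM) or 8-point (NPC, 0.59 nM-46 µM) final concentrations; follow-up screens used 11-point dilutions.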

Experiment [7] is described as follows: qHTS of pediatric cancer cell lines to identify multiple opportunities for drug repurposing: Primary screen for Saos-2 cells (AID 1347097). Further: nearly all actives have a fitted effect of over 40% in size. Further: potency means the concentration at half of the fitted maximal effect. The method in brief: as §1
Experiment [8] is described as follows: qHTS of pediatric cancer cell lines to identify multiple opportunities for drug repurposing: Primary screen for SK-N-SH cells (AID 1347098). Further: nearly all actives have a fitted effect of over 65% in size. Further: potency means the concentration at half of the fitted maximal effect. The method in brief: (§3)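 Cells (500-1,000/well) rested 5 h, then received compounds for 48 h; metabolically active cells were measured by CellTiter-Glo luminescence. Final concentrations spanned up to 46 µM (MIPE, 11-point) or 0.59 nM-46 µM (NPC, 8-point) in primary screens, 11-point in follow-ups.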

A short description of experiment [9]: qHTS of pediatric cancer cell lines to identify multiple opportunities for drug repurposing: Primary screen for NB1643 cells (AID 1347099). Further: nearly all actives have a fitted effect of over 50% in size. Further: potency means the concentration at half of the fitted maximal effect. Put shortly:
as §1

Experiment [10] can be described thus: qHTS of pediatric cancer cell lines to identify multiple opportunities for drug repurposing: Primary screen for LAN-5 cells (AID 1347100). Further: potency means the concentration at half of the fitted maximal effect. Put shortly: as §2
A short description of experiment [11]: qHTS of pediatric cancer cell lines to identify multiple opportunities for drug repurposing: Primary screen for BT-12 cells (AID 1347101). Further: nearly all actives have a fitted effect of over 25% in size. Further: potency means the concentration at half of the fitted maximal effect. The method in brief: as §3
Experiment [12] in a line: qHTS of pediatric cancer cell lines to identify multiple opportunities for drug repurposing: Primary screen for Rh18 cells (AID 1347102). Further: nearly all actives have a fitted effect of over 65% in size. The method in brief: as §2
Experiment [13] is described as follows: qHTS of pediatric cancer cell lines to identify multiple opportunities for drug repurposing: Primary screen for OHS-50 cells (AID 1347103). Further: nearly all actives have a fitted effect of over 40% in size. Further: potency means the concentration at half of the fitted maximal effect. Put shortly:
as §3

Experiment [14] in a line: qHTS of pediatric cancer cell lines to identify multiple opportunities for drug repurposing: Primary screen for RD cells (AID 1347104). Further: nearly all actives have a fitted effect of over 55% in size. Further: potency means the concentration at half of the fitted maximal effect. The method in brief:
as §1

Experiment [15] can be described thus: qHTS of pediatric cancer cell lines to identify multiple opportunities for drug repurposing: Primary screen for MG 63 (6-TG R) cells (AID 1347105). Further: nearly all actives have a fitted effect of over 50% in size. Further: potency means the concentration at half of the fitted maximal effect. The method in brief:
as §1

Experiment [16] is described as follows: qHTS of pediatric cancer cell lines to identify multiple opportunities for drug repurposing: Primary screen for control Hh wild type fibroblast cells (AID 1347106).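 Further: series mostly up to about 46 µM; a drop in luminescence marks cytotoxicity and a rise apparent proliferation; nearly all actives have a fitted effect of over 55% in size.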 The method in brief: as §2
Experiment [17] can be described thus: qHTS of pediatric cancer cell lines to identify multiple opportunities for drug repurposing: Primary screen for Rh30 cells (AID 1347107). Further: series mostly up to about 46 µM; nearly all actives have a fitted effect of over 75% in size. Put shortly:
as §2

A short description of experiment [18]: qHTS of pediatric cancer cell lines to identify multiple opportunities for drug repurposing: Primary screen for Rh41 cells (AID 1347108).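 Further: series mostly up to about 46 µM; luminescence drop marks cytotoxic hits; nearly all actives have a fitted effect of over 70% in size.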 The method in brief:
as §1

Experiment [19] is described as follows: qHTS of pediatric cancer cell lines to identify multiple opportunities for drug repurposing: Confirmatory screen for NB1643 cells (AID 1347109). Further: nearly all actives have a fitted effect of over 45% in size. The method in brief: as §2

Several values for one entry are separate records, joined by “and”; a condition that tells them apart may be missing. Equal values may be shown once. Records with an inconclusive call do not appear. Activity calls are given as the source filed them. The call rests on the fitted dose curve; in most records, active means well fitted curve in the direction sought with a large enough effect; inconclusive means small, poorly fitted or top-dose-only effect, or another doubt; inactive means no such curve, though single readings can be large; an effect the other way counts as inactive or inconclusive.

Consider `Clc1ccc2c(N3CCN(CCCN4CCN(c5ccnc6cc(Cl)ccc56)CC4)CC3)ccnc2c1`, for which the Potency result in [1], in experiment [2], in experiment [3], in experiment [4], in [5] and in experiment [6] was “inactive” throughout. The Potency entry in experiment [7], in experiment [8], in experiment [9], in experiment [10], in experiment [11] and in [12] was “inactive” throughout. Moreover, the Potency entry in [13], in [14], in experiment [15], in experiment [16], in experiment [17] and in experiment [18] was “inactive” throughout.

With `COc1c2occc2cc2ccc(=O)oc12`, the Potency entry in experiment [1], in [2], in experiment [3], in experiment [4], in experiment [5] and in experiment [6] was “inactive” each time. In addition, the Potency entry in [7], in experiment [8], in experiment [9], in experiment [10], in experiment [11] and in experiment [12] was “inactive” throughout. Moreover, the Potency entry in experiment [13], in experiment [14], in experiment [15], in [16], in experiment [17] and in [18] was “inactive” throughout.

On to `CNC[C@@H](O)[C@@H](O)[C@H](O)[C@H](O)CO`, for which the Potency entry in experiment [1], in [2], in experiment [4], in experiment [5], in experiment [6] and in experiment [7] was “inactive” in each case. Moreover, the Potency entry in [8], in experiment [9], in [10], in experiment [11], in experiment [12] and in [13] was “inactive” throughout. Further, the Potency result in [14], in experiment [15], in experiment [16], in [17] and in [18] was “inactive” throughout. The Potency in experiment [3] is 23.5 µM (active).

As to `CN(c1nccc(=O)[nH]1)C1CCN(c2nc3ccccc3n2Cc2ccc(F)cc2)CC1`, the Potency entry in experiment [1], in experiment [2], in experiment [4], in experiment [5], in experiment [6] and in [7] was “inactive” throughout. Besides, the Potency result in experiment [8], in experiment [11], in experiment [12], in experiment [14], in experiment [15] and in [16] was “inactive” each time. Also, the Potency result in experiment [17] and in [18] was “inactive” each time. In [3], the Potency is 2.64 µM (active).

Regarding `O=C(NOCC1CC1)c1ccc(F)c(F)c1Nc1ccc(I)cc1Cl`, the Potency is 9.35 µM (active) in experiment [1]; 10.6 µM (active) and 9.35 µM (active) in [2]; 16.8 µM (active) and 1.87 µM (active) in experiment [3]; 24.6 µM (active) and 21.7 µM (active) in experiment [4]; 15 µM (active) and 8.33 µM (active) in experiment [5]; 18.7 µM (active) in [6]. Further, the Potency is 10.6 µM (active) and 16.6 µM (active) in experiment [7]; 19.4 µM (active) in experiment [8]; 16.6 µM (active) in [9]; 16.8 µM (active) and 16.6 µM (active) in [10]; 27.6 µM (active) and 24.3 µM (active) in [11]; 19.3 µM (active) in experiment [13]. Besides, the Potency in [14] was 9.44 µM (active) and 5.26 µM (active); in experiment [15], 26.6 µM (active) and 11.8 µM (active). Also, the Potency entry in experiment [16] is “inactive”.

As for `CC1Cc2ccccc2N1NC(=O)c1ccc(Cl)c(S(N)(=O)=O)c1` (stereo not given), the Potency entry in experiment [1], in [2], in [3], in experiment [4], in experiment [5] and in experiment [6] was “inactive” in each case. Also, the Potency result in experiment [7], in experiment [8], in experiment [9], in experiment [10], in experiment [11] and in experiment [12] was “inactive” each time. In addition, the Potency entry in experiment [13], in [14], in experiment [15], in experiment [16], in [17] and in [18] was “inactive” throughout.

For `COc1cc(OC)c(C(=O)CCCN2CCCC2)c(OC)c1`, the Potency entry in [1], in experiment [2], in experiment [3], in experiment [4], in experiment [5] and in [6] was “inactive” each time. Further, the Potency entry in experiment [7], in experiment [8], in experiment [9], in [10], in experiment [11] and in [12] was “inactive” each time. For the same molecule, the Potency result in experiment [13], in [14], in [15], in experiment [16], in experiment [17] and in experiment [18] was “inactive” throughout.

On to `CC1=C(C(=O)O)N2C(=O)[C@@H](NC(=O)[C@H](N)C3=CCC=CC3)[C@H]2SC1`, for which the Potency result in experiment [1], in [2], in experiment [3], in experiment [4], in experiment [5] and in experiment [6] was “inactive” in each case. Moreover, the Potency result in experiment [7], in experiment [8], in experiment [9], in [10], in experiment [11] and in [12] was “inactive” throughout. In addition, the Potency result in experiment [13], in experiment [14], in experiment [15], in [16], in [17] and in experiment [18] was “inactive” throughout.

For the molecule `CC(C)[N+]1(C)[C@@H]2CC[C@H]1CC(OC(=O)C(CO)c1ccccc1)C2` (stereo not given in full), the Potency result in experiment [1], in [4], in [5], in experiment [6], in experiment [7] and in experiment [8] was “inactive” throughout. Besides, the Potency result in experiment [10], in experiment [11], in experiment [15] and in experiment [16] was “inactive” each time. Also, the Potency was 9.35 µM (active) in experiment [2], 9.35 µM (active) in [3], 11.8 µM (active) in experiment [9] and 29.6 µM (active) in [14].

As for `Cc1nc2n(c(=O)c1CCN1CCC(c3noc4cc(F)ccc34)CC1)CCCC2`, the Potency entry in [1], in experiment [2], in [3], in [4], in experiment [5] and in experiment [6] was “inactive” in each case. Further, the Potency result in experiment [7], in experiment [8], in experiment [9], in [10], in experiment [11] and in experiment [12] was “inactive” throughout. For the same molecule, the Potency entry in [13], in experiment [14], in experiment [15], in [16], in experiment [17] and in [18] was “inactive” throughout.

Take `Nc1ccc(S(N)(=O)=O)cc1`: the Potency entry in [1], in experiment [2], in experiment [3], in [4], in [5] and in experiment [6] was “inactive” throughout. Further, the Potency entry in experiment [7], in [8], in experiment [9], in experiment [10], in [11] and in experiment [12] was “inactive” each time. The Potency result in experiment [13], in experiment [14], in [15], in [16], in [17] and in [18] was “inactive” in each case.

For the molecule `Nc1cc(C(Cl)=C(Cl)Cl)c(S(N)(=O)=O)cc1S(N)(=O)=O`, the Potency entry in experiment [1], in experiment [2], in [3], in experiment [4], in [5] and in [6] was “inactive” in each case. Moreover, the Potency entry in [7], in experiment [8], in experiment [9], in experiment [10], in experiment [11] and in [12] was “inactive” in each case. Further, the Potency entry in [13], in experiment [14], in experiment [15], in experiment [16], in [17] and in experiment [18] was “inactive” throughout.

Regarding `Nc1ccn([C@@H]2O[C@H](CO)[C@@H](O)C2O)c(=O)n1` (stereo not given in full), the Potency entry in experiment [1], in [2], in experiment [3], in [4], in experiment [5] and in [6] was “inactive” in each case. The Potency entry in experiment [7], in experiment [8], in experiment [9], in experiment [10], in experiment [11] and in experiment [12] was “inactive” throughout. Besides, the Potency result in experiment [13], in experiment [14], in experiment [15], in [16], in experiment [17] and in [18] was “inactive” in each case. Also, the Potency entry in experiment [19] was “inactive”.
